# Reference: PubChem BioAssay (NCI)
# Compounds without any hit were thinned out: in the full panel of roughly 83,000, 20% have a hit.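 Negative percent growth values reflect cell death: -40 means 40% of the cells present at the start died, and -100 means all died.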 A number with no mark means an inactive call. The source made the active and inactive calls. Rule for the calls: active = growth percent below 10; inactive = the rest.
# What was measured:
# Test in all cases: NCI-60 one-dose screen, 48 h (100 = growth as untreated, 0 = no growth, -100 = all killed)
# Conditions in all cases: 10 µM unless noted
# NCI-H23 lung = tested on: NCI-H23 lung
# NCI-H226 lung = tested on: NCI-H226 lung
# NCI-H322M lung = tested on: NCI-H322M lung
# HOP-62 NSCLC = tested on: HOP-62 NSCLC
# NCI-H460 lung = tested on: NCI-H460 lung
# HOP-92 NSCLC = tested on: HOP-92 NSCLC
# NCI-H522 lung = tested on: NCI-H522 lung
# A549/ATCC NSCLC = tested on: A549/ATCC NSCLC
# 786-0 renal = tested on: 786-0 renal
# COLO 205 colon = tested on: COLO 205 colon
# DU-145 prostate = tested on: DU-145 prostate
# K-562 leukemia = tested on: K-562 leukemia
# MALME-3M melanoma = tested on: MALME-3M melanoma
# MDA-MB-231 breast = tested on: MDA-MB-231 breast
# RXF 393 renal = tested on: RXF 393 renal
# SF-268 CNS = tested on: SF-268 CNS
# SF-295 CNS = tested on: SF-295 CNS
# SF-539 CNS = tested on: SF-539 CNS
# UACC-257 melanoma = tested on: UACC-257 melanoma
# M14 melanoma = tested on: M14 melanoma
SMILES,growth (NCI-H23 lung),growth (NCI-H226 lung),growth (NCI-H322M lung),growth (HOP-62 NSCLC),growth (NCI-H460 lung),growth (HOP-92 NSCLC),growth (NCI-H522 lung),growth (A549/ATCC NSCLC),growth (786-0 renal),growth (COLO 205 colon),growth (DU-145 prostate),growth (K-562 leukemia),growth (MALME-3M melanoma),growth (MDA-MB-231 breast),growth (RXF 393 renal),growth (SF-268 CNS),growth (SF-295 CNS),growth (SF-539 CNS),growth (UACC-257 melanoma),growth (M14 melanoma)
COc1ccc(/C=C\c2cc(OC)c(OC)c(OC)c2)c(NS(=O)(=O)c2ccc(C)cc2)c1O,23.2%,33.9%,43.6%,80.7%,6.42% (active),44.4%,-17.3% (active),26.6%,18.8%,-15.5% (active),-14.4% (active),17.6%,92.2%,14.8%,32.5%,19.4%,16.9%,1.5% (active),66.7%,9.2% (active)
COC(=O)[C@@H](C)C[C@H](Cc1ccccc1)NC(=O)c1csc([C@@H](C[C@H](C(C)C)N(C)C(=O)[C@@H](NC(=O)[C@H]2CCCCN2C)C(C(F)(F)F)C(F)(F)F)OC(C)=O)n1,44.8%,56.7%,37%,15.1%,5.59% (active),12.4%,-8.2% (active),12.8%,-5.39% (active),-50.6% (active),11.4%,8.83% (active),65.8%,6.65% (active),46%,18.3%,9.85% (active),-11.1% (active),52.4%,-20.3% (active)
COc1cc2c(cc1OCCCn1c(-c3ccccn3)nc3ccccc31)N=C[C@@H]1CCCN1C2=O,15%,-62% (active),25.7%,18%,-22.7% (active),-59.6% (active),-5.46% (active),20%,-33.7% (active),9.33% (active),26%,17.4%,-9.03% (active),6.19% (active),-11.8% (active),10.4%,-3.07% (active),14.3%,,10.5%
CSc1nc(Cl)cc(N2CC2)n1,103%,108%,128%,103%,105%,93%,126%,102%,104%,139%,110%,120%,105%,106%,111%,99.1%,115%,98.8%,107%,114%
CCCCCCCOC(C(=O)OCCN(CC)CC)(c1ccccc1)c1ccccc1,87.7%,96.4%,98.7%,89.6%,84.4%,67.6%,73.4%,90.8%,65.8%,95.3%,86.9%,56.6%,100%,82.5%,92.4%,87.9%,123%,96.9%,,90.5%
CC(C)CCC(=O)O[C@H]1CC[C@H]2[C@@H]3CCC4=CC(=O)CC[C@]4(C)[C@H]3CC[C@]12C,95.2%,97.5%,93.4%,102%,98.7%,112%,93.3%,96%,105%,106%,96.5%,98.2%,84.2%,98.2%,107%,93.1%,102%,96%,,98.9%
c1cnc2[nH]cc(-c3csc(-c4cn(CCCCN5CCOCC5)c5ccccc45)n3)c2c1,81.1%,72.4%,79%,52.8%,31.4%,32%,49.1%,56.9%,54%,-77.6% (active),70%,-38.7% (active),-25% (active),32.8%,53.7%,49.7%,53.9%,80.8%,67.8%,-49.9% (active)
Nc1cc2nc3ccccc3nc2cc1N,77.3%,85.6%,99.4%,80.4%,95.7%,97.8%,79.8%,80.1%,102%,106%,91.5%,59.8%,122%,86.9%,81.5%,92.4%,89.8%,95.4%,,109%
COc1ccc(S(=O)(=O)Nc2c(/C=C\c3cc(OC)c(OC)c(OC)c3)ccc(OC)c2O)cc1OC,33.2%,29%,44.3%,71.5%,5.24% (active),30.5%,-9.02% (active),20.9%,14%,-39.3% (active),-10.2% (active),17.2%,69.2%,1.41% (active),24.6%,23.7%,12%,-14.6% (active),58.5%,9.05% (active)
CCn1cnc2c(Nc3cccc(Cl)c3)nc(N[C@@H]3CCCC[C@@H]3N)nc21,-21.5% (active),10.6%,15.4%,-11.1% (active),1.68% (active),-9.78% (active),-32.4% (active),-7.67% (active),1.83% (active),-67.6% (active),6.73% (active),-2.92% (active),15%,-22.3% (active),-44.5% (active),0.266% (active),9.85% (active),-5.76% (active),14.1%,-45.8% (active)
CCCCOc1ccc(C(N)Cc2ccccc2)cc1 (stereo not drawn),104%,112%,92.4%,107%,95.5%,41%,93%,90%,75.3%,-43.2% (active),109%,54.2%,106%,75.1%,104%,85.4%,113%,102%,,87.1%
c1ccc(COc2ccc3[nH]cc(CCN(Cc4ccccc4)Cc4ccccc4)c3c2)cc1,77.5%,73.8%,100%,99.4%,91.6%,81.6%,82.9%,85.2%,91.9%,101%,98.8%,71.1%,91.3%,83.3%,91.2%,92.4%,91.4%,97.1%,,98.6%
CC1(C)[C@H](O)[C@H](F)C[C@@]2(C)Oc3ccc(C(=O)Nc4ccc5c(c4)NC(=O)C54CCN(CCCCC#N)CC4)cc3C[C@H]12,55.4%,69.9%,91.9%,12.8%,21.3%,41.7%,-4.72% (active),19.5%,21.5%,-23.7% (active),48.5%,2.93% (active),13.5%,28.8%,,43.6%,-59.6% (active),8.86% (active),,-6.54% (active)
C=CCCCCCCCCC(=O)[O-].C=CCCCCCCCCC(=O)[O-].[Zn+2],96.9%,115%,103%,119%,106%,72.5%,119%,101%,97.2%,127%,114%,92%,108%,,,106%,97.7%,97.9%,98.5%,107%
CCOC(=O)c1c(C)n(Cc2ccccc2)c2cc(CN(C)C)c(O)cc12,57.2%,91.3%,41.8%,47.9%,53.4%,8.81% (active),77.9%,79.5%,57.8%,58%,79.9%,29.3%,103%,,66.9%,82.9%,43.6%,57.8%,81.8%,81.3%
Cc1cc(N(CCCl)CCCl)ccc1/C=N\NC(=O)c1ccncc1,87.8%,-7.98% (active),113%,79.4%,25.9%,97%,101%,78.4%,82.5%,98%,82.4%,85.2%,,96.4%,91.7%,70.7%,56.2%,60.3%,79.8%,90.4%
